Broadly, the AC50 is the concentration giving half of the maximal activity seen.

Data on four molecules can be found in PubChem BioAssay (EPA / NIEHS).

Molecules are shown by their SMILES. Active and inactive are the calls of the source. Rule for the calls: active = hit-call score of the fitted dose curve at least 0.9, where 1 is the maximum; inactive = score below 0.9.

A short description of assay [1]: ATG_DR4_LXR_CIS: Attagene CIS-FACTORIAL HepG2 Assay for human Liver X Receptor (LXR), DR4 submotif (AID 2282929). Conditions: HepG2 Attagene DR4 cis-reporter, mRNA transcription; AC50: actives raise or lower the signal unless noted; outcome: actives raise or lower the signal unless noted. In outline: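 HepG2 cells transiently transfected with cis-promoter-driven multiplexed reporter units (DR4 element) were dosed for 24 h. Reporter mRNA was quantified by RT-PCR, fluorescent primer extension, HpaI digestion and capillary electrophoresis; bidirectional fitting versus DMSO baseline.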

Assay [2] addresses Aryl hydrocarbon receptor (Homo sapiens) (UniProt P35869). Briefly: ATG_Ahr_CIS: Attagene CIS-FACTORIAL HepG2 Assay for human Aryl Hydrocarbon Receptor (Ahr) (AID 2282930). As to conditions: HepG2 AhR cis-factorial reporter transcription; actives raise or lower the signal. The method in brief:
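Following 24 h of chemical dosing, transfected HepG2 liver cells with cis-driven reporter units were lysed for RNA; reporter mRNA was quantified via RT-PCR and capillary electrophoresis, and responses fitted bidirectionally from DMSO.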

Assay [3] is described as follows: ATG_AP_1_CIS: Attagene CIS-FACTORIAL HepG2 Assay for human Activator Protein 1 (AP-1) (AID 2282931). Conditions: HepG2 Attagene cis-factorial AP-1 reporter mRNA; actives raise or lower the signal. The method in brief:
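HepG2 cells transiently transfected with cis-element-driven multiplex reporter units; 24 h compound exposure. Reporter mRNA quantified by RT-PCR, FAM-labelled fragments resolved by capillary electrophoresis; bidirectional fit versus DMSO baseline.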

Assay [4] in a line: ATG_AP_2_CIS: Attagene CIS-FACTORIAL HepG2 Assay for human Activator Protein 2 (AP-2) (AID 2282932). Conditions: HepG2 AP-2 cis-reporter, Attagene transcription factor profiling; AC50: actives raise or lower the signal unless noted; outcome: actives raise or lower the signal unless noted. In outline: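 HepG2 cells were transiently transfected with multiple cis-promoter reporter transcription units and dosed for 24 h. Reporter mRNA was measured by RT-PCR with capillary electrophoresis fluorescence; bidirectional fits relative to DMSO baseline.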

Assay [5] in a line: ATG_BRE_CIS: Attagene CIS-FACTORIAL HepG2 Assay for human Bone Morphogenetic Protein (BMP) Response Element (BRE) (AID 2282933). As to conditions: HepG2 BMP response element reporter, Attagene transcription factor profiling; actives raise or lower the signal. The method in brief:
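Endogenous transcription factor activity read in transiently transfected HepG2 cells after 24 h chemical exposure. Bidirectional curve fitting against DMSO; readout is reporter transcript level by RT-PCR with capillary electrophoresis of labelled products.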

In assay [6] the target is Retinoic acid receptor alpha (Homo sapiens) (UniProt P10276). Description: ATG_DR5_RAR_CIS: Attagene CIS-FACTORIAL HepG2 Assay for human Retinoic Acid Receptor Alpha (RARE), DR5 submotif (AID 2282934). As to conditions: HepG2 Attagene cis-factorial RARE DR5 reporter, mRNA; actives raise or lower the signal. The method in brief:
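Transfected HepG2 reporter cells are exposed to chemicals for 24 h. Then RNA is extracted and the DR5 element reporter transcript is measured by RT-PCR and capillary electrophoresis, with bidirectional curve fitting relative to DMSO.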

For assay [7], the target named is Transcription factor E2F1 (Homo sapiens) (UniProt Q01094). Briefly: ATG_E2F_CIS: Attagene CIS-FACTORIAL HepG2 Assay for human E2F Transcription Factor 1 (AID 2282935). As to conditions: HepG2 Attagene cis-reporter, E2F reporter RNA transcripts; actives raise or lower the signal. In outline:
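HepG2 cells transiently transfected with multiplexed cis-element reporter units, dosed for 24 h. Reporter mRNA measured by RT-PCR, 6-FAM primer-extension labeling, HpaI digestion and capillary electrophoresis; bidirectional fit versus DMSO baseline.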

Assay [8] is described as follows: ATG_E_Box_CIS: Attagene CIS-FACTORIAL HepG2 Assay for human Enhancer Box (E-box) (AID 2282936). Conditions: HepG2 E-box cis-reporter transcription, actives raise or lower the signal. In outline: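 HepG2 cells transiently transfected with multiplexed cis-element reporter units sensing endogenous transcription factor activity; 24 h compound exposure. Reporter mRNA measured by RT-PCR, 6-FAM primer extension, HpaI digestion and capillary electrophoresis; bidirectional fit versus DMSO.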

Assay [9] can be described thus: ATG_M_61_CIS: Attagene CIS-FACTORIAL HepG2 Assay for M61 Transcription Factor (Internal Marker) (AID 2282937). As to conditions: HepG2 Attagene CIS-FACTORIAL M61 internal marker reporter; actives raise or lower the signal. The method in brief: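 HepG2 cells transiently transfected with cis-element-driven multiple reporter transcription units, dosed for 24 h. Reporter mRNA measured by RT-PCR, 6-FAM primer-extension labelling, HpaI digestion and capillary electrophoresis; bidirectional fit versus DMSO baseline.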

The nature of assay [10]: ATG_EGR_CIS: Attagene CIS-FACTORIAL HepG2 Assay for human Early Growth Response 1 (EGR1) (AID 2282938). Conditions: HepG2 Attagene CIS-FACTORIAL EGR reporter mRNA; actives raise or lower the signal. In outline:
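HepG2 cells transiently transfected with cis-promoter-driven multiplexed reporter transcription units; reporter mRNA measured 24 h after compound dosing by RT-PCR, 6-FAM primer extension, HpaI digestion and capillary electrophoresis. Bidirectional fit versus DMSO baseline.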

Assay [11] is described as follows: ATG_M_19_CIS: Attagene CIS-FACTORIAL HepG2 Assay for M19 Transcription Factor (Internal Marker) (AID 2282939). As to conditions: HepG2 Attagene CIS-FACTORIAL M19 internal marker reporter; actives raise or lower the signal. In outline:
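Internal marker readout, fitted in both directions against DMSO, from HepG2 cells carrying transfected cis-element reporter constructs; RT-PCR and capillary electrophoresis of reporter mRNA after 24 h exposure.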

The nature of assay [12]: ATG_ERE_CIS: Attagene CIS-FACTORIAL HepG2 Assay for Estrogen Response Element (ERE) (AID 2282940). Conditions: HepG2 ERE cis-reporter, Attagene RNA transcript; actives raise or lower the signal. The method in brief:
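After 24 h compound treatment, RNA from transfected HepG2 cells was reverse-transcribed, reporter cDNA PCR-amplified, FAM-labelled, HpaI-cut and resolved by capillary electrophoresis. ERE-driven cis reporter transcripts reflect endogenous factors; gain or loss scored against DMSO.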

The nature of assay [13]: ATG_Ets_CIS: Attagene CIS-FACTORIAL HepG2 Assay for human Erythroblast Transformation Specific (ETS) (AID 2282941). Conditions: HepG2 ETS cis-reporter transcription; AC50: actives raise or lower the signal unless noted; outcome: actives raise or lower the signal unless noted. In outline: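 HepG2 cells transiently transfected with cis-promoter reporter transcription units were dosed for 24 h; reporter mRNA was measured by RT-PCR, 6-FAM primer extension, HpaI digestion and capillary electrophoresis, with bidirectional fitting against DMSO baseline.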

The nature of assay [14]: ATG_FoxO_CIS: Attagene CIS-FACTORIAL HepG2 Assay for human Forkhead box O (FoxO) (AID 2282943). Conditions: HepG2 Attagene cis-reporter, FoxO element, mRNA; actives raise or lower the signal. In outline: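 24 h chemical exposure, HepG2 with transient cis-MRTU transfection. RNA extraction, oligo(dT) RT, reporter-specific PCR, primer-extension labelling, HpaI digestion, CE fragment analysis; bidirectional fit, DMSO baseline.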

Assay [15] is described as follows: ATG_GATA_CIS: Attagene CIS-FACTORIAL HepG2 Assay for human GATA Binding Protein (AID 2282944). Conditions: HepG2 GATA cis-element reporter, Attagene multiplex mRNA; actives raise or lower the signal. In outline: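 Reporter transcripts from a GATA cis-regulated unit, among multiplexed reporters in transfected HepG2 cells, were measured by RT-PCR with capillary electrophoresis after 24 h dosing. Induction or loss scored relative to DMSO.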

Assay [16] in a line: ATG_GLI_CIS: Attagene CIS-FACTORIAL HepG2 Assay for human Zinc Finger Protein GLI1 (AID 2282945). As to conditions: HepG2, Attagene cis-factorial reporter mRNA, GLI element; actives raise or lower the signal. The method in brief: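 HepG2 cells transiently transfected with cis-promoter multiplexed reporter units report endogenous transcription factor activity. After 24 h chemical exposure, reporter mRNA was quantified by RT-PCR, 6-FAM labelling, HpaI digestion and capillary electrophoresis, with bidirectional fitting against DMSO.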

Assay [17] in a line: ATG_GRE_CIS: Attagene CIS-FACTORIAL HepG2 Assay for human Glucocorticoid Response Elements (GRE) (AID 2282947). Conditions: HepG2 GRE cis-reporter, Attagene multiplex mRNA; AC50: actives raise or lower the signal unless noted; outcome: actives raise or lower the signal unless noted. In outline:
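HepG2 cells transiently transfected with multiple cis-promoter reporter units measure endogenous TF activity; 24 h compound exposure. Reporter mRNA quantified by RT-PCR, FAM labelling, HpaI digestion and capillary electrophoresis; bidirectional fit vs DMSO baseline.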

A short description of assay [18]: ATG_ISRE_CIS: Attagene CIS-FACTORIAL HepG2 Assay for human Interferon Regulatory Factor 1 (IRF1) binding to an Interferon-Stimulated Response Element (ISRE) (AID 2282948). As to conditions: HepG2 ISRE cis-reporter (Attagene), mRNA transcription readout; actives raise or lower the signal. In outline: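 HepG2 cells transiently transfected with multiplexed cis-promoter reporter units; after 24 h compound exposure, reporter mRNA quantified by RT-PCR, FAM labelling, HpaI digestion and capillary electrophoresis. Bidirectional fit versus DMSO baseline.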

Assay [19] deals with Hepatocyte nuclear factor 3-beta (Homo sapiens) (UniProt Q9Y261). Briefly: ATG_FoxA2_CIS: Attagene CIS-FACTORIAL HepG2 Assay for human Forkhead box A2 (FOXA2) (AID 2282942). As to conditions: HepG2 cis-reporter transcription factor activity, 24 h; actives raise or lower the signal. The method in brief:
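HepG2 cells transiently transfected with multiple cis-regulated reporter transcription units, dosed for 24 h. Reporter mRNA measured by RT-PCR, 6-FAM labelling, HpaI digestion and capillary electrophoresis; bidirectional fitting against DMSO baseline.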

For assay [20], the target named is Bile acid receptor (Homo sapiens) (UniProt Q96RI1). Briefly: ATG_IR1_CIS: Attagene CIS-FACTORIAL HepG2 Assay for human Nuclear Receptor Subfamily 1 Group H Member 4 (NR1H4), IR1 submotif (AID 2282946). Conditions: IR1 reporter transcription, actives raise or lower the signal. In outline: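 Transient MRTU transfection, HepG2; 24 h dosing; RNA → RT-PCR → 6-FAM primer extension → HpaI digest → capillary electrophoresis fluorescence. Gain/loss of signal fitted relative to DMSO.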
Chain of Bile acid receptor (Homo sapiens) (Q96RI1 whole entry, looked up): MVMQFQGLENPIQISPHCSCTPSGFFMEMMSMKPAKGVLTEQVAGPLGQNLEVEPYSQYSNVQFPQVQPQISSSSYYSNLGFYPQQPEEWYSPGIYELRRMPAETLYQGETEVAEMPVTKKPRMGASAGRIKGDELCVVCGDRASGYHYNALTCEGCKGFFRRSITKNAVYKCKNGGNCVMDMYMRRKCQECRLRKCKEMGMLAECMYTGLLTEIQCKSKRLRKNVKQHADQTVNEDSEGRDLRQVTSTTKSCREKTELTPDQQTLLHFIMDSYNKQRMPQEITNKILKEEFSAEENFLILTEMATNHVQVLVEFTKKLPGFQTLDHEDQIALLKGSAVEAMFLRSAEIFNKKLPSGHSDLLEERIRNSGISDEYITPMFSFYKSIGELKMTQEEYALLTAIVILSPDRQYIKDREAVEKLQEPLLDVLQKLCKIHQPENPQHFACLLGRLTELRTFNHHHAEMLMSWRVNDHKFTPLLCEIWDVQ

Chain of Aryl hydrocarbon receptor (Homo sapiens) (P35869 whole entry, looked up): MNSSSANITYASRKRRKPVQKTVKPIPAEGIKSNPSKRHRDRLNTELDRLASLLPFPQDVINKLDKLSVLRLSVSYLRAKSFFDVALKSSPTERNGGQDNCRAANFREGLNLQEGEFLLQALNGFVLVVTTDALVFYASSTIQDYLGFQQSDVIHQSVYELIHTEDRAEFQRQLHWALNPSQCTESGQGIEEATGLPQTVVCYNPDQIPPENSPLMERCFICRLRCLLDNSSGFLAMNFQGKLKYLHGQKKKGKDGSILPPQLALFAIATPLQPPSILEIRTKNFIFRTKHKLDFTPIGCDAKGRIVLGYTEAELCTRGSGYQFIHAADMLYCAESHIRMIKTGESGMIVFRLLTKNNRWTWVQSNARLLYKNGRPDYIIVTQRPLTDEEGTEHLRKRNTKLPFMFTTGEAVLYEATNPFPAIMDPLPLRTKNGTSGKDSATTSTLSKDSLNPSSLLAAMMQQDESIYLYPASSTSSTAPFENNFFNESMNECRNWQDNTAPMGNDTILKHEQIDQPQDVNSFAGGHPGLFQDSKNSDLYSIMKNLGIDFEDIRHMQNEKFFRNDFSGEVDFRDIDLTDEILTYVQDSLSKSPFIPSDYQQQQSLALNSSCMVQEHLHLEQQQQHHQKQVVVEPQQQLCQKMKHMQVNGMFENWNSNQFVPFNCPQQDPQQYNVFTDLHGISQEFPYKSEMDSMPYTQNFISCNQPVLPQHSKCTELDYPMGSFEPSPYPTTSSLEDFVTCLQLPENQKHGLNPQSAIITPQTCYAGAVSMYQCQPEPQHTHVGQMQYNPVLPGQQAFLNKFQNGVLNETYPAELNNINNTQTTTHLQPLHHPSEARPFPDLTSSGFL
Chain of Transcription factor E2F1 (Homo sapiens) (Q01094 whole entry, looked up): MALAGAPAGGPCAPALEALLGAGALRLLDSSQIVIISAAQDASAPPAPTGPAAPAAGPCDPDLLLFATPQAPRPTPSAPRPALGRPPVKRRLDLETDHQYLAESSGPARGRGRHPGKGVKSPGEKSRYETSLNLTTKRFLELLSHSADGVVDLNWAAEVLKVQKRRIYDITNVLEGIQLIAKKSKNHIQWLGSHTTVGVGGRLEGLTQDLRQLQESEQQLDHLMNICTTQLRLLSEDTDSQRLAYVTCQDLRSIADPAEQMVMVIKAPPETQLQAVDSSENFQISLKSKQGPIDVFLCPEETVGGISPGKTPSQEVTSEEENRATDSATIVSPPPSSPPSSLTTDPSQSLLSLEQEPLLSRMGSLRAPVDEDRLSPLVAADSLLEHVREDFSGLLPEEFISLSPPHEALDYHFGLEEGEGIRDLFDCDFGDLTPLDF
Chain of Retinoic acid receptor alpha (Homo sapiens) (P10276 whole entry, looked up): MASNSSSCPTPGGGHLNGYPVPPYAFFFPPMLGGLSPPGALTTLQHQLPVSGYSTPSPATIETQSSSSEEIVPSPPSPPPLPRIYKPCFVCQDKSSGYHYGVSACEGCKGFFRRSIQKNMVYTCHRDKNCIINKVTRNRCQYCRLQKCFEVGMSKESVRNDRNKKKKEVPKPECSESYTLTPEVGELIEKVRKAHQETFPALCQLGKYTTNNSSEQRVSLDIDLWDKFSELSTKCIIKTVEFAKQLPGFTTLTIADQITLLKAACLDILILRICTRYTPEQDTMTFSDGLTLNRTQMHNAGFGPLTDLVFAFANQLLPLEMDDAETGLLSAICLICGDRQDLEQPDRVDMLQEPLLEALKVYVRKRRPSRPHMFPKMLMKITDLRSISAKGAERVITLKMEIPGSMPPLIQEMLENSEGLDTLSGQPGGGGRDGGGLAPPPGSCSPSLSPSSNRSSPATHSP
Chain of Hepatocyte nuclear factor 3-beta (Homo sapiens) (Q9Y261 whole entry, looked up): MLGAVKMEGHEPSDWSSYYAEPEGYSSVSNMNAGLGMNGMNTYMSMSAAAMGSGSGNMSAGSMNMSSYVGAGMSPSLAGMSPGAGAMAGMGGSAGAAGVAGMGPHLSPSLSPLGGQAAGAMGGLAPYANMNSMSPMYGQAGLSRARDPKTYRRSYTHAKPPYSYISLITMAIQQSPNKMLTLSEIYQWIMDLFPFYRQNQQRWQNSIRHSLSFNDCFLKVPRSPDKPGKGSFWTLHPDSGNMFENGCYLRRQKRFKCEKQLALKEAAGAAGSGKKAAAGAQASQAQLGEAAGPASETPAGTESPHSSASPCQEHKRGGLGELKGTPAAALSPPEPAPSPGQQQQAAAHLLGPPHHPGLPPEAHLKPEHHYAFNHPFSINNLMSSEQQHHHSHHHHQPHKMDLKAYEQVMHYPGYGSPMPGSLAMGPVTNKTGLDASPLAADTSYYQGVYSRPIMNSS

With `Cc1ccc(C(=O)c2ccccc2)cc1`, the outcome in [1], in assay [2], in assay [3], in assay [4], in [5] and in assay [6] was inactive. The molecule was called inactive in assay [7], in assay [8], in [9], in assay [10], in assay [11] and in assay [13]. Also, the outcome in assay [14], in [15], in [16], in [17] and in assay [18] was inactive. The AC50 in assay [12] was 27.2 µM (active).
`C=CC(=O)OCCN(CC)CC`: the AC50 in [1] is 26.6 µM (active); in assay [2], 65.6 µM (active); in assay [3], 178 µM (active); in assay [8], 37 µM (active); in assay [10], 54.4 µM (active); in assay [18] it was 44.3 µM (active). In addition, the call in assay [4], in assay [5], in assay [6], in [7], in [9] and in assay [11] was inactive. For the same molecule, the outcome in assay [12], in assay [13], in [14], in [15], in assay [16] and in assay [17] was inactive.
As to `COC(=O)C(F)(F)C(F)(F)C(F)(F)F`, the molecule was classed as inactive in assay [1], in assay [2], in assay [3], in assay [4], in assay [5] and in assay [6]. Also, the outcome in [7], in assay [8], in [9], in assay [10], in [12] and in assay [13] was inactive. The molecule was classed as inactive in assay [19], in assay [14], in assay [15], in [16], in [17] and in assay [18].
With `COC(=O)C(F)(F)C(F)(F)C(F)(F)C(F)(F)C(F)(F)F`, the molecule was classed as inactive in assay [1], in assay [2], in assay [3], in assay [4], in assay [5] and in [6]. Besides, the call in assay [7], in [8], in assay [9], in assay [10], in assay [12] and in assay [13] was inactive. The call in assay [19], in [14], in assay [15], in [16], in assay [20] and in assay [18] was inactive.
